From PubChem BioAssay AID652025 (National Center for Advancing Translational Sciences (NCATS), 2013)
About 240 (0.067%) of roughly 360,000 compounds were called active. Only a selection was taken, and actives are over-represented in it overall. A number with no mark means an inactive call. Rule as the data show it: active = activation above about 50%; inconclusive = mostly about 30% to 49%; inactive = weaker than that.

Assay: qHTS of IL-2 Activators; also: 0% is about no effect
Details: IL-2 activation reporter assay, cell-based qHTS; hits give high values; in transgenic mouse T cells; stimulated with anti-CD3/CD4/CD28 beads
Excerpt: The adaptive immune response against any infectious agent begins with the activation of an antigen specific T cell. This relatively rare and inert ("naive") T cell undergoes a massive proliferative expansion and differentiation process to generate sufficient number of potent pathogen-specific effector T cells. The effector T cells fight the infection by making cytokines and helping other cells to become fully armed as well. If any naive T cell has antigen receptors (TCRs) that can be activated by self peptides, then a variety of regulatory mechanisms kick in to prevent this cell from performing to its full potential. These processes collectively constitute the phenomenon of immunological tolerance and their failure leads to autoimmunity. One arm of tolerance involves generation of biochemical negative feedback downstream of the TCR (tuning). This is especially relevant to self antigens present in the body over long periods of time (chronic), which form the bulk of our proteome. The negative feedback serves to tune the TCR signaling, such that the ambient antigenic stimulation is nullified intracellularly. Unfortunately, this critical machinery serves as a target for chronic viral, bacterial and parasitic infections (as well as tumors), which can evade a robust immune response, simply by allowing T cells to tune down their signaling to pathogen or malignancy derived antigens. As such, disrupting the tuning in such cases would allow the tolerant T cell to function again and deliver a robust effector response.
If a therapeutic can restore responsiveness to the tuned down T cell, even for a short time, they could combat the pathogen without any additional immunization. To that end, we have developed a sensitive HTS T cell based assay based on IL-2. This assay will be screened against the Molecular Libraries Small Molecule Repository (MLSMR) to find small molecules that could elicit this response.
NIH Chemical Genomics Center [NCGC]
NIH Molecular Libraries Probe Centers Network [MLPCN]
Assay Submitter (PI): Ron Schwartz, NIAID
4 microL (750 cells/well) of unstimulated transgenic mouse T cells (columns 1-3,5-48) are dispensed into Aurora LoBase, black clear-bottom 1536-well assay plates; column 4 receives an identical concentration of transgenic memory T cells as a non-tolerant control. Compounds are then transferred via Kalypsys pin tool equipped with 1536-pin array (10 nL slotted pins, V&P Scientific, San Diego, CA). Following addition of compound and a 60 minute incubation, 1 microL of bead stimulation solution ((0.04 micron Fluospheres (Life technologies, CA) coated with 10ug/ml each anti-CD3 and anti-CD4 (clones 2C11 and GK1.5, BD Biosciences, CA) and mixed with 1ug/ml anti-CD28 (clone PV-1, BD biosciences, CA)). columns 2-48) is added to stimulate the IL-2 response pathway; media is instead added to column 1 as an unstimulated control, while PMA/ionomycin (Sigma Aldrich, MO) is added to column 3 as a control for IL-2 tolerance bypass. The plates are then incubated at 37 degrees C for 18 hours. EGFP and DsRed signal are then detected using an Acumen eX3 Explorer fluorescent plate cytometer. All cells are dispensed in cell media containing EHAA (Quality Biologicals, MD), RPMI (Quality Biologicals, MD), Glutamine (Life Technologies, CA), Penicillin/Streptomycin (Quality Biologicals, MD), 2-ME (Sigma Aldrich, MO) and 10% FBS (Gemini Bioproducts, CA) .

Compound	activation
CC(=O)c1cccc(NC(=O)C2CCCN(S(=O)(=O)c3cccc4nonc34)C2)c1 (stereo not given)	2.63%
O=C(NNC(=S)NC1CC2CCC1C2)c1ccc(Cl)cc1 (stereo not given)	-0.932%
Cc1cnc(C(=O)N2CCCC(C(=O)c3ccc(C(F)(F)F)cc3)C2)cn1 (stereo not given)	0.823%
COc1ccc(C(=O)C2CCCN(C(=O)c3cc4nc(C)cc(C)n4n3)C2)cc1F (stereo not given)	-1.95%
OC(CNCc1ccc(Cl)c(Cl)c1)c1ccccc1 (stereo not given)	0.815%
O=C(CCN1C(=O)/C(=C/c2cccs2)SC1=S)NNC(=O)c1cccc(O)c1	133% (active)
C[n+]1ccc(/C=C/c2c[nH]c3ccccc23)cc1	91.4% (active)
Cc1cc(Cl)ccc1OCc1nc(-c2ccncc2)no1	-0.482%
Cc1noc(/C=C/c2ccco2)c1S(=O)(=O)N1CCC(C(=O)Nc2ccc(Cl)cn2)CC1	-0.421%
CCCC1NC(=O)NC(C)=C1C(=O)OCC (stereo not given)	-3.34%
Cc1cc(-c2csc(N)n2)c(C)n1-c1ccccc1	-0.438%
O=S1(=O)C=C(SCCN2CCCC2)c2ccccc21	5.28%
CCOC(=O)C1CCN(c2c(Nc3cc(C)cc(C)c3)c(=O)c2=O)CC1	3.74%
c1csc(CN2CCN(Cc3cccs3)C2c2cccs2)c1	0.339%
Nn1cnnc1N/N=C/c1cc([N+](=O)[O-])c(Cl)cc1Cl	-0.276%
O=C1/C(=C/c2cccs2)SC(=S)N1C1CCS(=O)(=O)C1 (stereo not given)	2.78%
CCCN(CC1CC1)C(=O)COC(=O)c1ccc(C)cc1O	-0.72%
CCOCc1nnc(NC(=O)CCS(=O)(=O)Cc2ccccc2)s1	2.97%
O=C1Cc2ccccc2Sc2ccc(Cl)cc21	-0.448%
CSc1nsc(SC)c1NC(=O)OC1CCCCC1	-1.77%
Cc1cccc(C(=O)O)c1[N+](=O)[O-]	-0.181%
Cc1nc2ccc(S(=O)(=O)NCC(=O)NCCN3CCCCC3C)cc2s1 (stereo not given)	0.794%
NCCN1CCN2C(=O)CN(C(=O)c3ccccc3)CC12 (stereo not given)	1.5%

Compound	activation
CC(=O)N(Cc1cccs1)C1CCOC(C)(C)C1 (stereo not given)	-0.456%
O=C(Nc1ccc(F)c(Cl)c1)C1CCN(S(=O)(=O)c2cccnc2)CC1	-4.67%
CCN(CC)S(=O)(=O)c1ccc(CNC(=O)CN2C(=O)NC3(CCc4ccccc43)C2=O)cc1 (stereo not given)	-3.43%
C=C1CCC(N(O)c2cc(C)on2)C(=C)CCC2C1CC2(C)C (stereo not given)	-0.223%
Cn1cnc(S(=O)(=O)Nc2ccc3c(c2)OCCO3)c1	0.511%
O=C1C[C@@H]2c3c(cccc3CN1Cc1ccccc1)C[C@@H](O)[C@H]2O	0.126%
CC(C)(C)NC(=O)C(c1ccc(Cl)cc1)N(CCO)C(=O)c1snc(C(N)=O)c1N (stereo not given)	0.402%
COc1cccc(C(=O)Nc2c3c(nn2-c2cccc(C)c2C)CS(=O)(=O)C3)c1OC	-0.743%
CCCCc1nc2cc(C(=O)NCCc3cnn(C)c3)ccc2o1	-2.8%
C=CCn1c(CCNC(=O)c2ccccc2F)nnc1SCC(=O)Nc1ccc(OC)cc1	0.0893%
CON(C)S(=O)(=O)c1ccc2c(c1)NC(=O)C1CCCN21 (stereo not given)	-2.38%
CN1CCC(CN)(N2CCN(c3ccccc3)CC2)CC1	0.289%
CCOC(=O)N1CCN(C(c2ccnc3ccccc23)c2nnnn2-c2c(C)cccc2C)CC1 (stereo not given)	-1.14%
CCN1/C(=C\c2ccc3ccccc3[n+]2CC)Sc2cc(C)ccc21	83.8% (active)
CO[C@@H]1CN(C)C(=O)c2cc(NC(=O)Nc3cc(F)ccc3F)ccc2OC[C@H](C)N(C(=O)c2ccccn2)C[C@@H]1C	-0.0824%
O=C(O)c1ccccc1N=N/C(=N/Nc1cc(S(=O)(=O)O)ccc1O)c1ccccc1	0.118%
Nc1nc(-c2sc3nc4c(cc3c2N)CCCC4)nc(N2CCOCC2)n1	-1.7%
O=C(NCc1ccccc1Cl)c1csc([C@@H]2O[C@H](CO)[C@@H](O)[C@H]2O)n1	0.0054%
CCN(CC)C(=O)C1=C(C)N(Cc2ccc(F)cc2)C(=O)C(CC(=O)NCc2cccc3ccccc23)C1 (stereo not given)	-1.55%
CC1=C(C(N)=O)C(c2ccc3c(c2)OCO3)n2nc(-c3cccc(C)c3)nc2N1 (stereo not given)	-0.667%
O=C(CCN1C(=O)c2ccccc2C1=O)NNC(=O)c1ccc(Cl)cc1Cl	0.499%
COc1cc(C(F)(F)F)nc2c(Br)c(C(C)(C)C)nn12	-2.42%
